Assay outcomes from PubChem.
Not all results are given here.
aSyn 5UTR act: Activators working through SNCA 5'UTR binding (MLPCN). AID 1814. 300,000 tested, 7.1% active. activity score, % (tested at 7.5 µM), hits read low. alpha-synuclein 5'UTR reporter, activators screen; in the data active = activity score below about -60%
* marks the source's active call; other numbers are inactive results.

SMILES	aSyn 5UTR act
S=C1c2ccccc2CN1c1ccccc1	-64.4*
CCN1/C(=C/c2ccc3cc(C)ccc3[n+]2CC)Sc2ccccc21	99.9
CC(C)(C)c1ccc(-c2noc(CCC(=O)NCC3CCCO3)n2)cc1 (stereo unspecified)	104.2
Cc1cc(C(=O)Nc2sc(C)c(-c3ccc(F)cc3)c2C(N)=O)no1	-199.8*
C/C(=N/OC(=O)CC(C)C)c1cc(-c2ccc(Cl)cc2)no1	-145.7*
COc1ccc(-c2ccc(SCC(=O)c3cccs3)nn2)cc1	-94.5*
S=C(NCCc1ccccc1)N1CCc2ccccc2C1	-100.9*
Cc1cc(-c2nc(-c3ccc(C(C)(C)C)cc3)no2)no1	-170.5*
COc1ccc(C(=O)O/N=C(\N)c2ccc(Cl)cc2)cc1	-195.8*
COc1ccc(NC2=C3CC(C)CC=C3N(c3ccc(OC)cc3)C2=O)cc1 (stereo unspecified)	-84.1*
O=C(N/N=C/c1ccc2c(c1)OCO2)c1cccc(NC(=O)c2ccccc2Cl)c1	-157.9*
CCC(=NCCc1c(C)[nH]c2ccc(C)cc12)C1=C(O)CC(c2ccccc2)CC1=O (stereo unspecified)	104.0
Nc1cc(Cl)ccc1Oc1ccc2ccccc2c1	-138.4*
Nc1nnc(SCc2coc(-c3ccc(Cl)cc3)n2)s1	-118.2*
C[C@H]1C=CC(=O)O[C@H]1c1ccccc1	-142.4*
O=C(Nc1ccc(N2CCOCC2)cc1)NC1CCCCC1	-78.1*
CC(=O)n1nc(-c2ccc(Cl)cc2)nc1NCc1ccco1	-117.2*
Nc1nn(-c2ccccc2)c(N)c1N=Nc1ccccc1F	-98.0*
Cc1cc(NC(=O)c2ccc(Br)c([N+](=O)[O-])c2)no1	-81.1*
O=C(NC(=S)Nc1nc2ccc(F)cc2s1)c1ccco1	-170.7*
Cc1cc(CC(C)C)n(-c2nc3ccccc3c(=O)n2OCc2ccccc2)n1	-74.7*
O=C(CCl)N1c2ccccc2SCC1c1ccccc1 (stereo unspecified)	-64.2*
COc1cc(C=C2C(=O)OC(C)(C)OC2=O)ccc1OCC(=O)Nc1ccccc1	-122.8*
CCCCNC(=O)c1cc(-c2ccc3c(c2)OCO3)on1	-66.0*
Cc1ccccc1NC(=O)c1ccc(CSc2ncccn2)cc1	-82.5*
SMILES	aSyn 5UTR act
COC(=O)Cc1[nH]n(-c2nc3ccccc3s2)c(=O)c1C(C)=Nc1ccc(C)cc1	97.5
N#CC1=C(N)N2C(=C(C#N)C1c1cccc(Br)c1)Nc1ccccc12 (stereo unspecified)	59.6
C/C(=N/NC(=O)c1ccc2c(c1)OCO2)c1cccc([N+](=O)[O-])c1	-133.0*
CN(C)/C=N/C(=S)Nc1ccc(Br)cc1F	-108.4*
CSc1ccc(/C=C/C(=O)c2c(O)cc(C)oc2=O)cc1	-117.5*
O=C1C2=C(c3ccccc31)[N+](=O)[C@@H]1CCCC[C@@H]1N2[O-]	-94.3*
Cc1nn(CC(=O)c2ccccc2Cl)c(C)c1[N+](=O)[O-]	-176.9*
COc1cc(Cl)ccc1OCc1cc(C(=O)N(C)CCc2cnn(C)c2)no1	-91.1*
O=C(O)c1cccc2c1-c1ccccc1/C2=N\Nc1ccccc1	-82.9*
O=C(Nc1cccc(-c2csc(Nc3ccccc3)n2)c1)c1ccccc1	-142.3*
Cc1cc(NC(=O)c2cccc(Br)c2)n[nH]1	-141.4*
CC(C)(C)Cc1nnc(NC(=O)c2ccc3c(c2)OCO3)s1	-112.0*
CCCSc1nnc(Nc2ccccc2C)s1	-95.8*
O=C(CNC(=O)c1ccccc1O)N/N=C/c1cc(Br)ccc1OC(=O)/C=C/c1ccco1	68.1
O=C(COc1ccccc1[N+](=O)[O-])Nc1ccc2c(c1)OCO2	-132.9*
CCCCN(CC)S(=O)(=O)c1ccc(C(=O)Nc2nnc(-c3ccccc3Cl)o2)cc1	76.3
O=c1c2cc(Br)ccc2[nH]c(=S)n1Cc1ccccn1	-70.0*
Cn1c(SCC(=O)c2ccccc2)nnc1-c1cccs1	-101.8*
Cc1ccc(C)c(OCc2cc(C(=O)N3CC[C@H](O)C3)no2)c1	-126.6*
Cc1cc(C)c2c(c1)C(=O)/C(=C/c1ccc(C(=O)O)cc1)CC2	-78.5*
CC(=O)Nc1ccc(NC(=O)c2cc(-c3ccc(C)c(C)c3O)n[nH]2)cc1	-169.7*
COc1ccc(C2CC(=O)c3sc(NC(C)=O)nc3C2)cc1 (stereo unspecified)	-74.6*
Cc1cc(C)n(CC(=O)NC2CCCc3c2cnn3-c2ccc(C)c(C)c2)n1 (stereo unspecified)	-84.2*
COc1cc(N/N=C(\C)c2ccc(N)cc2)nc(-c2ccccc2)n1	-62.3*
Cc1ccn2c(C(=O)CSc3ccccc3)c(C)nc2c1	-64.7*
SMILES	aSyn 5UTR act
O=C(Nc1nc2ccccc2s1)Nc1ccc([N+](=O)[O-])cc1Cl	-99.1*
C/C(=N\NC(=O)c1cccs1)c1cccnc1	-83.3*
O=c1c2ccccc2oc2cc(C#Cc3ccccn3)ccc12	-66.7*
CS(=O)(=O)c1nc(-c2ccco2)cc(C(F)(F)F)n1	-75.6*
O=C(Nc1nc2c(F)cccc2s1)C1CC1	-111.3*
C/C(=N\NC(=O)c1ccc(Br)cc1)c1ccccc1	-158.0*
COc1ccc(-c2ccc(SCC(=O)NC3CCCCC3)nn2)cc1	-83.0*
Clc1cccc(-c2nc(-c3ccccn3)no2)c1	93.3
CC1Oc2cc3oc4c(O)c5c(cc4c(=O)c3c(O)c2C1(C)C)C=CC(C)(C)O5 (stereo unspecified)	-265.2*
NC(=O)N/N=C/c1ccc(OCc2cccc(Cl)c2)cc1	-72.8*
CC(=O)c1ccc(NS(=O)(=O)c2c(C)cc(C)cc2C)cc1	-102.0*
O=C(Nc1ncc(Cl)cn1)c1cccs1	-68.8*
COc1ccc(-c2cc(=O)c3c(O)c(OC)c(O)cc3o2)cc1	70.2
COc1ccc2oc(=O)c(-c3nnc(NCc4ccco4)s3)cc2c1	-252.9*
O=C(NC(=O)c1ccccc1)Nc1ccccc1	71.8
O=C(CCC1CCCN(C(=O)c2ccc3c(c2)OCCO3)C1)NCc1ccccc1F (stereo unspecified)	-66.0*
Clc1ccc(-c2noc(CN3CCOCC3)n2)cc1	-86.2*
CCOC(=O)c1ccc(NCc2ccc(N(C)C)cc2)cc1	-87.0*
O=C(COc1ncnc2ccccc12)c1ccc(Cl)cc1	-204.4*
CCCOc1ccc(C(=O)Nc2ccc(C)cc2[N+](=O)[O-])cc1	-72.2*
Cc1ccc(-c2nc(N=Nc3ccc(O)cc3)n[nH]2)cc1	-182.1*
COc1ccccc1N1CCN(C(=O)c2ccc3[nH]c(C)c(C)c3c2)CC1	71.7
CC(=O)Nc1sc(N/N=C\c2ccccc2Cl)nc1-c1cccs1	-141.3*
CCO[C@@H]1OC(C(=O)NCc2nc3ccccc3[nH]2)=C[C@H](C(C)(C)C)[C@H]1CCCO	85.2
COc1ccccc1C(=O)N/N=C/c1cnc2ccccc2n1	-101.6*
SMILES	aSyn 5UTR act
Cc1onc(-c2ccccc2)c1C(=O)NC(=S)NNC(=O)c1ccc(O)cc1O	64.1
CC(=O)c1cccc(NC(=S)NC(=O)c2ccccc2C)c1	-63.6*
Cc1cc(OCc2cc(C(=O)N(C)C3CCOCC3)no2)cc(C)c1Cl	-127.9*
CC(=O)Nc1ccc(N=Nc2ccccc2)cc1	-179.1*
CCCNC(=O)c1noc2c1CCc1cc(OC)ccc1-2	-70.8*
Cc1c(C(C)(C)C)sc(=NC(=O)c2ccccc2O)n1C	-125.5*
CCOC(=O)c1ccc(NC(=O)Nc2ncccc2C)cc1	-102.4*
COc1ccccc1C(=O)N1CCN(CCNC(=O)C(=O)Nc2ccc(Br)c(C)c2)CC1	-89.2*
Cc1ccc(-n2nc(C)c3c(C)cc(=O)[nH]c32)cc1	-68.7*
